High-throughput results (PubChem)
The list is not random: actives were taken first. Their share in the collection is about 19%.
TDP1 cell CPT – DT40-hTDP1 cell growth loss with CPT | chicken DT40 Tdp1-/-;hTDP1 cells + 20 nM CPT, ATP luminescence, 48 h | Potency, µM (highest dose often 46.2 µM), usual class: inhibitors | 420,000 compounds, 12% hits; also: nearly all actives have a fitted effect of over 55% in size
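Cell growth measured by CellTiter-Glo luminescence after a minimum 48 h, 37 C compound exposure with 20 nM CPT in Tdp1-knockout DT40 cells stably expressing hTDP1, seeded 400/well; qHTS titration format.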
TDP1 cell noCPT – qHTS for Inhibitors of human tyrosyl-DNA phosphodiesterase 1 (TDP1): qHTS in cells in absence of CPT; Potency, µM (series often up to 46.2 µM), most hits filed as inhibitors; 420,000 compounds, 15% hits; DT40 Tdp1-/- hTDP1 cells, no CPT, ATP luminescence, 48 h; also: nearly all actives have a fitted effect of over 55% in size
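Stably hTDP1-transfected Tdp1-null chicken DT40 cells were treated with library compounds minus camptothecin and grown for at least 48 hr at 37 °C, after which cellular ATP was quantified by luminescence.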
HT1080 IDH1KD tx – toxicity to HT-1080 IDH1 knockdown cells (counter line) | HT-1080 IDH1 knockdown viability, ATP luminescence, 48 h | Potency, µM (top dose mostly 46.1 µM), hits mostly cytotoxic | 360,000 compounds, 2% hits
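In this qHTS, HT-1080 cells depleted of IDH1 are exposed for 48 h at 37 °C to compound titrations. Toxicity is scored from CellTiter-Glo luminescence, with DMSO as full viability and medium alone as none.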
IL-1B inflam inh – inhibitors of inflammasome signaling (IL-1 beta secretion). 360,000 compounds, 4.7% hits. AID 743279. activity change, % at 57.5 µM. THP-1 LPS/ATP IL-1B secretion, AlphaLISA, 16 h; active compounds read low; in the data active = activity change below about -50%; inconclusive = mostly about -30% to -49%
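THP-1 cells pretreated 1 hr with compounds (up to 57.5 uM final), then stimulated with LPS (250 ng/mL final) plus ATP (1.25 mM final); secreted IL-1B measured by AlphaLISA after 16 hr, decreased signal indicating inhibition.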
HT1080-NT tox – kills 2HG-producing HT-1080-NT fibrosarcoma cells; HT-1080-NT fibrosarcoma viability, CellTiter-Glo ATP luminescence, 48 h; Potency, µM (top dose mostly 46.1 µM), most hits filed as cytotoxic; 360,000 compounds, 1.6% hits;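 also: NT is the 2HG producing partner of a matched IDH1 knockdown line; nearly all actives have a fitted effect of over 55% in size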
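A 48-hour cytotoxicity screen used HT-1080-NT cells plated 2 hours before compound delivery. ATP-based CellTiter-Glo luminescence measured viability, normalized to DMSO and no-cell controls.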
uPA surface inh – cell surface uPA generation inhibition | cell surface uPA generation assay, qHTS | Potency, µM (doses to about 38.3 µM), actives largely listed as inhibitors | 330,000 compounds, 0.31% hits; active = well fitted inhibition curve with a large enough effect; inconclusive = small, poorly fitted or top-dose-only effect; inactive = no such curve, though single readings can be large or run the other way; tested in mouse RAW 264.7 cells; also: nearly all actives have a fitted effect of over 55% in size
Large screens that a line does not name were inactive. Unless noted, calls follow the shape of the dose curve; as a rule, active = well fitted curve in the direction sought with a large enough effect; inconclusive = small, poorly fitted or top-dose-only effect, or another doubt; inactive = no such curve, though single readings can be large; an effect the other way counts as inactive or inconclusive.

CC(Cn1cncn1)C(=O)N1CCN(S(=O)(=O)c2ccccc2)CC1 (stereo not given)	none
Cc1cccc(CN2C(=O)CSc3ccc(C(=O)NC4CC4)cc32)c1	TDP1 cell CPT 0.731µM, TDP1 cell noCPT inconclusive
Cc1ccccc1OCC(=O)N/N=C/c1ccc([N+](=O)[O-])o1	TDP1 cell CPT 10µM, TDP1 cell noCPT 8.2µM, HT1080 IDH1KD tx inconclusive, uPA surface inh inconclusive
COc1ccc(C(=O)N/C(=C\c2ccccc2)C(=O)N2CCOCC2)cc1	none
COC(=O)c1cc(=O)n(CCc2ccccc2)c(=Nc2ccc(F)cc2)s1	TDP1 cell CPT inconclusive, TDP1 cell noCPT inconclusive, HT1080-NT tox inconclusive, uPA surface inh inconclusive
O=C(Nc1ccc(F)cc1F)N1CCN(c2ncccn2)CC1	none
CCOC(=O)c1c(NC(=O)c2ccc(Br)cc2)sc2c1CCCC2	none (no result: HT1080 IDH1KD tx, IL-1B inflam inh, HT1080-NT tox, uPA surface inh)
O=C(NCCCc1nc2ccccc2n1Cc1cccc(Cl)c1)c1ccco1	TDP1 cell CPT 16µM, TDP1 cell noCPT 23µM (no result: HT1080 IDH1KD tx, IL-1B inflam inh, HT1080-NT tox, uPA surface inh)
CN1C(=O)CCC2(c3ccccc3)CC=C(O)C=C12 (stereo not given)	none
O=C(O)c1ccc(N2C(=O)CC(N3CCN(c4cccc(C(F)(F)F)c4)CC3)C2=O)cc1 (stereo not given)	none
O=C(c1ccc(N2CCN(C(=O)c3ccccc3Br)CC2)cc1)c1cccc(F)c1	TDP1 cell CPT 16.4µM, TDP1 cell noCPT 25.9µM, HT1080 IDH1KD tx inconclusive
Cc1ccc(CNC(=O)c2ccc3c(c2)N(Cc2cccc(Cl)c2)C(=O)CS3)cc1	TDP1 cell CPT inconclusive, TDP1 cell noCPT 20.6µM (no result: HT1080 IDH1KD tx, IL-1B inflam inh, HT1080-NT tox, uPA surface inh)
CC(C)NCC(O)(c1ccc(Cl)cc1)c1ccc(Cl)cc1	TDP1 cell CPT inconclusive, TDP1 cell noCPT 20.6µM, IL-1B inflam inh -83.6
Cc1ccc(NC(=O)CSC2=NN3CCCC(=O)N=C3S2)c(C)c1	TDP1 cell CPT inconclusive, TDP1 cell noCPT inconclusive
CCOc1ccccc1NC(=O)C1CCCCN1S(=O)(=O)c1ccc(F)cc1 (stereo not given)	TDP1 cell noCPT 21µM
CCCn1c(SCC(=O)N2CCN(C(C)=O)CC2)nc2sc3c(c2c1=O)CCC3	none
COc1ccccc1CNc1nc(=S)[nH]c2cc(OC)c(OC)cc12	TDP1 cell CPT inconclusive, TDP1 cell noCPT inconclusive, HT1080-NT tox inconclusive
CC1(C)C(=O)C=C(N2CCCCC2)c2ccccc21	TDP1 cell CPT inconclusive, TDP1 cell noCPT inconclusive (no result: uPA surface inh)
COC(=O)c1cc(NC(=S)Nc2cc(Cl)cc(Cl)c2)cc(C(=O)OC)c1	TDP1 cell CPT 18µM, TDP1 cell noCPT inconclusive, IL-1B inflam inh -81
Oc1ccc(Nc2ncnc3c2oc2ccccc23)cc1	TDP1 cell CPT inconclusive, TDP1 cell noCPT 15µM, uPA surface inh inconclusive
O=C(N/N=C/c1ccccc1)c1ccc2c(c1)OCO2	uPA surface inh inconclusive
C#CCNC(=O)C[C@@H]1C[C@@]2(C(=O)OC)CC(C)(C)CC=C2N(Cc2ccccc2)C1=O	TDP1 cell CPT inconclusive, TDP1 cell noCPT inconclusive (no result: uPA surface inh)
COC(=O)c1cc(=O)n(Cc2ccc3c(c2)OCO3)c(=Nc2ccc(F)c(Cl)c2)s1	TDP1 cell CPT 8.2µM, TDP1 cell noCPT 6.5µM
CC(=O)c1cccc(NC(=O)/C=C/c2ccc([N+](=O)[O-])s2)c1	TDP1 cell CPT 1.3µM, TDP1 cell noCPT 1.5µM, HT1080 IDH1KD tx inconclusive, IL-1B inflam inh -104, HT1080-NT tox inconclusive
C[C@@H]1CN([C@@H](C)CO)C(=O)CCCn2nncc2CO[C@H]1CN(C)C(=O)c1ccc(N2CCN(C)CC2)cc1	none (no result: uPA surface inh)
CN1CCN(C(c2ccc(F)cc2)c2ccc3cccnc3c2O)CC1 (stereo not given)	none
COc1ccc(C(=O)Nc2c(-c3cccs3)c(=O)c3ccccc3n2C)cc1	TDP1 cell CPT 23.1µM, TDP1 cell noCPT 20.6µM, IL-1B inflam inh -82.1
O=C(CN1C2CCCC1CC(NC(=O)C1CCCCC1)C2)Nc1ccccc1 (stereo not given)	TDP1 cell CPT 15µM, TDP1 cell noCPT inconclusive
COc1cc(Cl)ccc1OCc1cc(C(=O)N2CCN(C3CCCCC3)CC2)no1	TDP1 cell CPT inconclusive, TDP1 cell noCPT 23µM (no result: uPA surface inh)
Cc1cc(NC(=O)CCSc2nc(-c3ccco3)cc(C(F)(F)F)n2)no1	HT1080 IDH1KD tx inconclusive, HT1080-NT tox inconclusive
COc1ccccc1N(C(=O)c1snc(C(N)=O)c1N)C(C(=O)NCc1ccccc1)c1ccc(O)cc1 (stereo not given)	IL-1B inflam inh -72.4
CNc1nc(N)c([N+](=O)[O-])c(NC2CCCCC2)n1	TDP1 cell noCPT inconclusive
Cc1ccc(S(=O)(=O)N2CCCC2C(=O)NCCc2ccccc2)cc1 (stereo not given)	TDP1 cell noCPT 15µM
COC(=O)Oc1ccc(/C=N/NC(=O)CSCc2ccc(Cl)cc2)cc1OC	TDP1 cell CPT 26µM, TDP1 cell noCPT 12µM
c1ccc(CN2CCN(c3nc(-c4ccccn4)nc4ccccc34)CC2)cc1	none
COc1ccc(/C=N/n2cc(-c3ccccc3)nc2N)cc1	TDP1 cell CPT 3.3µM, TDP1 cell noCPT 5.2µM
COc1ccc(C(=O)NC(=S)Nc2ccc(CN3CCOCC3)cc2)cc1Cl	TDP1 cell CPT 18µM, TDP1 cell noCPT 16µM
CS(=O)(=O)N1CCC(c2noc(-c3ccc(C(F)(F)F)cc3)n2)CC1	TDP1 cell CPT 9.2µM, TDP1 cell noCPT 10.3µM
CC1=NN2C(=N)/C(=C\c3cc(C)n(-c4ccccc4)c3C)C(=O)N=C2S1	none
Cc1c(C(=O)Nc2cccc(-c3nc4ccccc4s3)c2)oc2ccc(F)cc12	TDP1 cell CPT inconclusive, TDP1 cell noCPT 15µM (no result: HT1080 IDH1KD tx, IL-1B inflam inh, HT1080-NT tox, uPA surface inh)
O=C(Nc1cc(F)ccc1F)C1CCN(c2nc3ccccc3n3cccc23)CC1	TDP1 cell noCPT inconclusive (no result: HT1080 IDH1KD tx, IL-1B inflam inh, HT1080-NT tox, uPA surface inh)
Cn1nc(C(C)(C)C)cc1C(=O)N1CCCCC1c1cc(C(=O)Nc2ccc3c(c2)OCO3)no1 (stereo not given)	TDP1 cell CPT 18µM, TDP1 cell noCPT 4.6µM, HT1080 IDH1KD tx inconclusive (no result: uPA surface inh)
Cc1nc(C(=O)Nc2ccccc2Cl)cc2c1[nH]c1ccccc12	TDP1 cell CPT inconclusive, TDP1 cell noCPT 6.5µM
COc1cc2[nH]c(=S)nc(NCc3cccs3)c2cc1OC	TDP1 cell noCPT 23µM
CN(C)CCN(Cc1ccccc1)C(c1cc2ccccc2o1)c1nnnn1C(C)(C)C (stereo not given)	TDP1 cell CPT 16µM, TDP1 cell noCPT inconclusive, HT1080 IDH1KD tx inconclusive, IL-1B inflam inh -54, HT1080-NT tox inconclusive (no result: uPA surface inh)
